BoNT F protease = blocks Botulinum neurotoxin F light chain protease; Multiplex microsphere protease cleavage assay, flow cytometry; inhibition, % at 10 µM; hit rate 0.22% among 360,000; AID 588497; in the data active means inhibition above about 35%, passing the limit was not always enough; inconclusive means no clear call, values can overlap the other calls; further: plate controls were buffer without enzyme for full effect and enzyme alone for no effect
MazF activator = increases E. coli MazEF RNase cleavage of RNA; FAM/BHQ RNA-DNA oligo cleavage fluorescence, 5 h; P0AE70; hit rate 0.32% among 350,000; AID 504720; activation, % at 20 µM; in the data active means activation above about 50%
Target sequence (P0AE70 whole entry, looked up): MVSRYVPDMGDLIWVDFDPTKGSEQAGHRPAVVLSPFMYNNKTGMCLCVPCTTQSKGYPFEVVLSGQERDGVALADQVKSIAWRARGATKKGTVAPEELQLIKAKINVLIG
BoNT A protease = BoNT A light chain protease inhibition; multiplex microsphere protease substrate cleavage, flow cytometry; AID 588499; inhibition, % at 10 µM; hit rate 0.17% among 360,000; further: plate controls were buffer without enzyme for full effect and enzyme alone for no effect
Anthrax LF inh2 = blocks Bacillus anthracis lethal factor protease; inhibition, % at 10 µM; AID 588501; hit rate 0.12% among 360,000; P15917; multiplex microsphere protease cleavage assay, LF; further: plate controls were buffer without enzyme for full effect and enzyme alone for no effect
PfHsp40 yeast = compounds rescuing yeast from Plasmodium falciparum HSP40 toxicity; hit rate 0.68% among 340,000; AID 504582; S. cerevisiae expressing PfHsp40, growth rescue, ATP luminescence; growth rescue, % at 12.5 µM; in the data active means growth rescue above about 28%, passing the limit was not always enough; inconclusive means no clear call, values can overlap the other calls;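 further: yeast W303a lacking pdr1 and pdr3 grown in galactose medium; growth measured after three days at 30 °C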
Bead autofluor = compound fluorescence in toxin protease inhibitor counterscreen; fluorescence intensity (test concentration not listed); compound autofluorescence counterscreen, microsphere flow cytometry; active compounds read high; hit rate 3.1% among 360,000; AID 624483; in the data active means fluorescence intensity above about 16000; inconclusive means no clear call, values can overlap the other calls
Active calls of the source: *; ? = inconclusive; . = no result given. Shown are actives, neighbours in structure and some others; about 4.3% of the full set was active somewhere. Unless noted, no stated cut-off is given here; in the data, active means inhibition above about 30%; inconclusive means no clear call, values can overlap the other calls; inactive means below that.

SMILES | BoNT F protease | MazF activator | BoNT A protease | Anthrax LF inh2 | PfHsp40 yeast | Bead autofluor
O=C(O)C1C(c2ccccc2)C(C(=O)OCCCO)C1c1ccccc1 (stereo unspecified) | -2 | 11 | 0 | -2 | 0 | 22890*
Cc1nc(-c2cccc(NS(=O)(=O)c3cccc4ccccc34)c2)cs1 | 3 | 2 | ? | -1 | 8 | 22200*
CCOc1ccc(C2C(C#N)=C(N)Oc3c2c(=O)oc2ccccc32)cc1 (stereo unspecified) | -6 | -2 | ? | -2 | -1 | 24671*
Cc1ccc(CCNC(=O)c2nnn(-c3cc(C)cc(C)c3)c2N)cc1 | -25 | -3 | -2 | -10 | 48* | 3384
Cc1ccc(C(=O)Nc2ccccc2N2CCOCC2)cc1S(=O)(=O)N1CCOCC1 | -15 | 5 | 8 | -15 | -1 | 5943
Cc1nc(-c2cccc(NS(C)(=O)=O)c2)cs1 | 4 | -1 | 2 | -7 | 3 | ?
Cc1cc([N+](=O)[O-])cc(/C=N/n2c(C)nc3ccccc3c2=O)c1O | 2 | 0 | -1 | -6 | 192* | 4428
CCOC(=O)c1sc(NC(=S)NC(=O)c2ccccc2)nc1C | -5 | 8 | -1 | -3 | -1 | 4291
COCc1nnc(NC(=O)c2ccc(NC(=O)C(C)C)cc2)s1 | -3 | 8 | -2 | -2 | 1 | 23228*
Cc1nc2cc(-c3cccc(F)c3)nn2c(C)c1CCC(=O)N1CCC2(CC1)OCCO2 | -7 | 4 | ? | ? | 1 | ?
COc1ccccc1C(=O)Nc1cccc2nc(C)ccc12 | -21 | 2 | -2 | -3 | -2 | 3926
Cc1cc(NO)nc(-c2ccc(Br)cc2)n1 | -5 | 2 | -3 | -2 | 0 | 24290*
COc1ccc(C(C)(O)c2nc(-c3ccc(F)cc3OC)cs2)cc1 (stereo unspecified) | -4 | . | 0 | -11 | . | 2833
O=S(=O)(Nc1cc(Cl)ccn1)c1ccc(Cl)cc1 | -6 | 3 | -4 | -2 | -1 | 17683*
CC1(C(=O)NS(=O)(=O)c2ccccc2Cl)CCN1C(=O)CCc1cccs1 (stereo unspecified) | -21 | . | -1 | -12 | . | 2875
CC1Sc2ccc(S(=O)(=O)CCC(=O)NCc3cccs3)cc2NC1=O (stereo unspecified) | -3 | 8 | -1 | 4 | 1 | 5983
Cc1cc(C(=O)OCC(=O)NC(C)(C)C)c2ccccc2n1 | -2 | 6 | ? | 0 | 1 | 16530*
O=C1N=C(N2CCOCC2)S/C1=C1\C(=O)N(Cc2ccccc2)c2ccccc21 | -2 | 20 | -1 | -3 | 0 | 16736*
Cc1cccc(NC(=O)CNC(=O)c2ccc(-n3cncn3)c([N+](=O)[O-])c2)c1C | -5 | -2 | 2 | -1 | 0 | 5277
CCCN(CCC)CCSc1nc(O)c(C(C)C)c(=O)[nH]1 | 5 | 3 | ? | -14 | 0 | 18038*
CN(C)/C=C(\C#N)C(=O)Nc1ccc(F)cc1 | -3 | -2 | 0 | -2 | 0 | 2146
CCCc1cc(C(=O)OC)c(NC(=O)CCCC(=O)O)s1 | -2 | -6 | 0 | 3 | 0 | 4683
CCOCC(O)CS(=O)(=O)c1ccccn1 (stereo unspecified) | 2 | -2 | ? | 0 | 0 | 23197*
COc1cccc(-n2cnc3sc(C)cc3c2=O)c1 | -5 | 3 | -1 | -4 | -1 | 4547
O=C(NC1=NCCS1)c1ccc(Cl)c(S(=O)(=O)N2CCOCC2)c1 | 10 | 7 | 1 | -3 | 0 | 3080
SMILES | BoNT F protease | MazF activator | BoNT A protease | Anthrax LF inh2 | PfHsp40 yeast | Bead autofluor
CCCCSc1cc(=O)n(-c2ccccc2)nc1C(=O)OCC | -4 | 2 | -2 | 0 | 1 | 23302*
CN(Cc1c(F)cccc1Cl)C(=O)C1=CC=CN2CCS(=O)(=O)N=C12 | -6 | 4 | 1 | -4 | -1 | ?
Cc1ccc(SC(C)C(=O)Nc2ccncc2)cc1 (stereo unspecified) | 2 | 4 | 2 | 1 | ? | 22693*
COc1ccccc1Nc1cc(C(=O)NCCCN2CCOCC2)c2ccccc2n1 | -8 | 7 | 0 | 0 | 68* | 6103
COc1ccc2nc(SCC(N)=O)[nH]c2c1 | -2 | -4 | ? | -1 | 0 | 22930*
COc1cc(SC#N)ccc1N=Cc1c(C)[nH]n(-c2ccc(C)cc2C)c1=O | -3 | 9 | 0 | -1 | 38* | 2859
O=C1CCCCC(=O)N(c2ccccc2)c2ccccc21 | 1 | -6 | 1 | 1 | 0 | 16379*
CC1=C(C(=O)N2CCC3(CC2)OCCO3)C2(CCC(C)CC2)OC1=O (stereo unspecified) | 1 | -7 | ? | -1 | 0 | 21647*
Cn1c(SCC(=O)N2CCCc3ccccc32)nnc1-c1cccs1 | 1 | 9 | -1 | -4 | 0 | 23321*
COc1ccc(N2CCN(C(=O)Cn3cncn3)CC2)cc1 | -4 | -3 | 0 | -1 | 0 | 3336
Cc1ccc(C(=O)N/C(=C/C=C\c2ccccc2)C(=O)NCc2ccco2)cc1 | -3 | 1 | -1 | -2 | 5 | 2405
Cc1cc(/C=C2\C(=O)NC(=O)N(c3ccc(Br)cc3)C2=O)c(C)n1-c1cc(C(=O)O)cc(C(=O)O)c1 | 5 | -62 | -3 | 5 | 7 | 3824
CNCc1ccccc1OCC(=O)Nc1ccccc1OC | -5 | -1 | -4 | -2 | -1 | 17627*
CC(C)OC(=O)CSc1nnc(-c2cnccn2)n1-c1ccc(Cl)cc1 | -7 | 0 | ? | -4 | -1 | 21757*
CCc1nc(NCC2CCCO2)c2oc3ccccc3c2n1 (stereo unspecified) | 0 | -6 | 0 | -9 | 0 | 3241
Cc1ccc(S(=O)(=O)N(C)Cc2cc3ccccc3[nH]c2=O)cc1 | -2 | 2 | 0 | -9 | 0 | 22031*
COc1ccc(-c2noc(CN3CCCCC3)n2)cc1OC | 4 | 3 | 2 | -2 | 0 | 21443*
Cc1ccc(S(=O)(=O)NCCOc2nc(N3CCOCC3)nc(N3CCOCC3)n2)cc1 | 5 | -10 | 2 | 4 | -1 | 21551*
COc1ccc(N2CCN(C(=O)COC(=O)CNC(=O)c3ccc(C)cc3)CC2)cc1 | ? | 2 | ? | ? | -1 | 4329
O=C(Nc1ccccc1Cl)OCC#CCOC(=O)Nc1ccccc1Cl | -4 | 9 | -1 | -12 | . | 3895
Cc1ccc(N=c2ssnc2Cl)cc1 | 16 | 1 | 0 | -4 | -1 | 4180
CCN(CC)C(=O)COc1ccc(S(=O)(=O)N2CCCC2)cc1 | ? | 6 | -6 | -11 | 0 | 3877
CCC(=O)Nc1ccc(-c2nnc(SCC(=O)Nc3nccs3)n2C)cc1 | 11 | 3 | 6 | -3 | 6 | 19859*
Cc1ccc(SC(C)C(=O)Nc2cccnc2)cc1 (stereo unspecified) | -5 | 6 | 0 | -4 | 0 | 4304
Nc1[nH]ncc1-c1ccc(Cl)cc1 | -4 | -3 | -1 | -4 | 0 | 4614
Cc1cccc(NC(=O)c2ccc(OCc3c(C)noc3C)cc2)c1 | -2 | 5 | 0 | -7 | 4 | 3835

Source: PubChem BioAssay (several laboratories)
